The full ranking holds about 110,000 compounds; the median of “z-score” is about -0.1, and the highest 2% start at about 2. What follows is part of a selection rich in the highest values, with near analogues and random picks from the rest. Active and inactive are the calls of the source.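 The calls were made as follows: active = z-score in the third read window above 3 or below -3; inactive = the rest.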
The molecules below were run against Metabotropic glutamate receptor 8 (Rattus norvegicus) (UniProt P70579) (assay: rat mGluR8 modulators via GIRK flux, primary screen, cell-based, thallium flux, HTS (AID 488969)). Details: HEK293 rat mGluR8, GIRK (G protein-gated inwardly rectifying potassium channel) thallium flux, FluoZin2; at 10 µM; stronger effect = higher value; submaximal glutamate (EC20) added with thallium.
Sequence of Metabotropic glutamate receptor 8 (Rattus norvegicus) (P70579 whole entry, looked up): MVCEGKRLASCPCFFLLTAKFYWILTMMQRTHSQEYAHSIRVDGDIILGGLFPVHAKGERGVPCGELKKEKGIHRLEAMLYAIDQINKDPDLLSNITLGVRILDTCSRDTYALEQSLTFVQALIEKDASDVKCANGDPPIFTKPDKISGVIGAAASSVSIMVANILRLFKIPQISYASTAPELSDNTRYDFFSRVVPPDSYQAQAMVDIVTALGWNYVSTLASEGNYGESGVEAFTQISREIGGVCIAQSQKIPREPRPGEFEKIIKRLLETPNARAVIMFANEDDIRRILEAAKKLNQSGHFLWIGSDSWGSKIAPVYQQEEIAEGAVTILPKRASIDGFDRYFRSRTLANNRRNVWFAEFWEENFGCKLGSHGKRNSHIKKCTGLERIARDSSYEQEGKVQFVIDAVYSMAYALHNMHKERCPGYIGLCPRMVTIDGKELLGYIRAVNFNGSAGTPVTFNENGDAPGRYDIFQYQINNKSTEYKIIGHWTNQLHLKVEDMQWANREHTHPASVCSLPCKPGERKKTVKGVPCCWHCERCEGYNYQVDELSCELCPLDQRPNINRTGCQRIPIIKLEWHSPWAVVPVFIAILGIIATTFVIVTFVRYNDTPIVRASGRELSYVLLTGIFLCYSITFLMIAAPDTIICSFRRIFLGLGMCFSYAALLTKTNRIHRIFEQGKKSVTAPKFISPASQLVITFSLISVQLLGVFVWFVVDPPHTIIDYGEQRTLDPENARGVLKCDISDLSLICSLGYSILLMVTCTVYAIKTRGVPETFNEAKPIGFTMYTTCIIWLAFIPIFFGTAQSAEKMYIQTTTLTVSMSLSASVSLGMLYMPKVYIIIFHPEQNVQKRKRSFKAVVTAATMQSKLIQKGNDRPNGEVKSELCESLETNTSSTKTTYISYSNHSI
In the case of `Cc1ccccc1NC(=S)/C(=C(\[O-])c1ccc(C)c([N+](=O)[O-])c1)[n+]1ccccc1`, the z-score is reported as 0.013.
With `CN1C(=O)c2ccc(NC(=O)c3ccc(N4CCCCC4)c([N+](=O)[O-])c3)cc2C1=O` the z-score was -0.139.
In the case of `CNC(=S)N(Cc1ccc2c(c1)OCO2)C1CC(=O)N(c2ccc(F)cc2)C1=O` (stereo unspecified), the z-score is reported as 0.0865.
Molecule `CCc1cccc2c(C(=O)COC(=O)c3ccc(O)cc3)c[nH]c12` has a z-score of -0.12.
For `CCc1ccc(OCC(=O)N/N=C/c2cc([N+](=O)[O-])ccc2N2CCOCC2)cc1`, the z-score was 0.198.
With `COc1ccc(CNC(=O)C(NC(C)=O)C(=O)Nc2ccc(OC)cc2)cc1` (stereo unspecified) the z-score was -0.149.
Molecule `COc1cc(OC)c(NC(=O)CCNC(=O)Cn2ccc3ccccc3c2=O)cc1Cl` has a z-score of -0.293.
Molecule `Clc1ccc(/C=N/Nc2nnc(Cl)c3ccccc23)cc1` has a z-score of 0.242.
For `O=C(Nc1nnc(-c2ccc(Cl)cc2)o1)c1ccccc1Br`, the z-score was 5.35 (active).
For `CCN(CC)CCNC(=O)c1ccc(N2CCCCC2)c(NS(=O)(=O)c2ccc(C)cc2)c1`, the z-score was 2.96.
In the case of `Cc1cc(OCc2nc(-c3cccs3)no2)cc(C)c1Cl`, the z-score is reported as 0.00195.
`CC(C)COP(=O)(OCC(C)C)C(Nc1ccccc1)c1ccc2c(c1)OCO2` (stereo unspecified) gave a z-score of -0.389.
For `CC(C)Cn1c(SCC(=O)N2CCCCC2)nc2ccccc2c1=O`, the z-score was -0.537.
Work on `O=C(Nc1ccc(Cl)cc1)C1=Cc2cc(Cl)ccc2OC1` yielded a z-score of -0.109.
For `COc1ccc(OC)c(N2Cc3cc(C)c(C)cc3C2)c1`, the z-score was 0.286.
`O=C(Nc1ccc(N2CCOCC2)cc1)C1CCCN(S(=O)(=O)c2cccc(C(F)(F)F)c2)C1` (stereo unspecified) showed a z-score of 2.63.
With `COc1ccc(CO/N=C/c2c(C)[nH]c(=O)[nH]c2=O)cc1` the z-score was 3.36 (active).
With `COc1cc(NC(=S)Nc2cccc(Cl)c2Cl)c(OC)cc1Cl` the z-score was 0.605.
For `CCCCOc1cccc(C(=O)NC(=S)Nc2cccc(C(F)(F)F)c2)c1`, the z-score was 1.84.
Work on `C/C(Cl)=C\Cn1c(NCCCn2ccnc2)nc2c1c(=O)n(C)c(=O)n2C` yielded a z-score of -0.632.
With `CCOc1ccc2nc(/N=C/c3nc(-c4ccc(Br)cc4)oc3O)sc2c1` the z-score was 0.754.
In the case of `Cc1ccc(OCC(=O)NNC(=O)C(=O)NC(C)(C)C)cc1`, the z-score is reported as 2.61.
Work on `O=C(NC(=S)Nc1ccccc1N1CCCCC1)c1ccc(-c2cccc([N+](=O)[O-])c2)o1` yielded a z-score of 0.681.
`Oc1ccc(Cl)cc1CNc1ccc(Br)cn1` showed a z-score of 0.33.
For `COc1ccc(CNC(=O)COC(=O)[C@H](Cc2c[nH]c3ccccc23)NC(=O)c2cccs2)cc1`, the z-score was 0.0349.
`N/C(=N\OC(=O)c1ccc(Cl)c(Cl)c1)c1cccnc1` showed a z-score of -0.145.
Work on `C=CCN1C(=O)/C(=C2/Sc3ccccc3N2CCCS(=O)(=O)O)SC1=S` yielded a z-score of -0.352.
`Cc1ccc(C)c(N2C(=O)CN=C2Nc2ccccc2Cl)c1` gave a z-score of -0.307.
Work on `COc1ccccc1N1CCN(S(=O)(=O)c2cccc3nsnc23)CC1` yielded a z-score of -0.393.
For `Cc1ccc(-n2ncc3c(SCc4ccccc4)ncnc32)cc1`, the z-score was 2.51.
`COc1ccc(C(CC(=O)Nc2ccc(F)cc2)c2ccccc2)cc1` (stereo unspecified) showed a z-score of 1.4.
Work on `O=C(NCc1cccnc1)c1cccc(C(F)(F)F)c1` yielded a z-score of -0.793.
For `Cc1ccccc1C(=O)NC(=S)NCCc1ccccc1`, the z-score was 6.68 (active).
`O=C(COc1ccccc1)NNC(=S)NC(=O)c1ccc(Cl)cc1Cl` was tested, and the z-score was 5.19 (active).
`COc1ccc(OCCN2CCN(C3CC(=O)N(CCC(C)C)C3=O)CC2)cc1` (stereo unspecified) was tested, and the z-score was -0.363.
In the case of `CCN(CC)S(=O)(=O)c1ccc(NC(=O)c2cc(C(=O)OC)cc([N+](=O)[O-])c2)cc1`, the z-score is reported as -0.729.
